# Source: PubChem BioAssay
# Sampled rows, rich in hits. Any-hit rate of the full collection: about 3.9%.
# TPT1 inhibitor: C. albicans TPT1 enzyme inhibition; recombinant caTPT1, FP RNA substrate dephosphorylation; inhibition, % at 5 µM; 300,000 compounds, 0.81% hits; AID 1962;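 active = inhibition above the mean of all tested compounds plus 3 SD, set per screening campaign, cut at about 24% in these data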;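 note: plate controls were DMSO alone for no effect and ferristatin control at 100 nM for full effect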
# WT yeast gro inh: growth inhibition of WT yeast, mitochondrial fusion screen; mitochondrial fusion phenotypic screen, WT strain; inhibition, % at 10 µM; 190,000 compounds, 2.1% hits; in the data active = inhibition above about 58%; tested in S. cerevisiae
# Platelet DG rel: modulates dense granule release in human platelets; human platelet-rich plasma, SFLLRN dense granule ATP release, luminescence; inhibition, %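 (compounds screened at 7.5 µM in platelet-rich plasma)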; 300,000 compounds, 0.22% hits;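 active = mean replicate score, as percent of positive control, at or above 50; inconclusive = mean below 50 but at least one replicate at or above 50; inactive = mean and every replicate below 50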
# PHOSPHO1 block: inhibitors of human PHOSPHO1 phosphatase; Q8TCT1; recombinant PHOSPHO1, absorbance phosphatase assay; inhibition, % at 13.3 µM; 290,000 compounds, 1.1% hits; AID 1565; in the data active = inhibition above about 60%
# Target sequence (Q8TCT1 whole entry, looked up): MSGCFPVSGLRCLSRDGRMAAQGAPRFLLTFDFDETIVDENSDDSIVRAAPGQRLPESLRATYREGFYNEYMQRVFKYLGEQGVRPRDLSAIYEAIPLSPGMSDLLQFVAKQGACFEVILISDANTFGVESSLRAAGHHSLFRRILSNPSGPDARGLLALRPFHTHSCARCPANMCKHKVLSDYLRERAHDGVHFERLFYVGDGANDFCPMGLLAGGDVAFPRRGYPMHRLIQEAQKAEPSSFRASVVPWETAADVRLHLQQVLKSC
# SKKanGAS inh: inhibitors of SKKanGAS S. pyogenes growth in kanamycin (SK-promoter or general growth effect) | BacTiter-Glo, 6 h | inhibition, % at 7.5 µM | 300,000 compounds, 1.3% hits | AID 1662;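 active = mean replicate score, as percent of positive control median, at least 50; inconclusive = mean below 50 but one replicate at or above 50; inactive = mean and every replicate below 50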;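 note: strain carries kanamycin resistance gene driven by streptokinase promoter and grows in 40 µg/ml kanamycin; loss of luminescence reflects streptokinase promoter inhibition or plain growth inhibition; 0% = median of DMSO wells and 100% = positive control at its reference dose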
# Rtt109 Vps75: blocks Candida albicans Rtt109/Vps75 acetyltransferase activity. 330,000 compounds, 0.16% hits. purified Rtt109/Vps75, ThioGlo CoA-SH fluorescence, 4 h. inhibition, % at 34.9 µM;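 active = inhibition of at least 50% in every replicate; inconclusive = best replicate reaches 50% inhibition but some replicates fall short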
# Target sequence (Q5AAJ8 whole entry, looked up): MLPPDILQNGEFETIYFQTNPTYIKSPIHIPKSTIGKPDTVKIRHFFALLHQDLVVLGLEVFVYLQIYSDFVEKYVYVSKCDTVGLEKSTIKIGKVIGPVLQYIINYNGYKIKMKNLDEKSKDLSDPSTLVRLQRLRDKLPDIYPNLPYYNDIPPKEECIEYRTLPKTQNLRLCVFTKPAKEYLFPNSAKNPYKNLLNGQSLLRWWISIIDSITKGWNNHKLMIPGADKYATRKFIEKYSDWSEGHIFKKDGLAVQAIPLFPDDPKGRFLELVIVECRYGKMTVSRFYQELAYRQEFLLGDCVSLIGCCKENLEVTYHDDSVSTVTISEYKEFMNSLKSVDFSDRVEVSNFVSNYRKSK
# An asterisk follows results filed as active; ? = inconclusive; / = no result shown.
SMILES,TPT1 inhibitor,WT yeast gro inh,Platelet DG rel,PHOSPHO1 block,SKKanGAS inh,Rtt109 Vps75
CN(C)c1ccc(C(=O)Nc2nc3c(s2)CCCC3)cc1,2.9,21.8,20.1,7.7,10.5,9.8
OC(COCC(F)(F)C(F)(F)C(F)(F)C(F)F)Cn1c2ccccc2c2ccccc21 (stereo not drawn),1.0,91.2*,-4.2,7.4,11.2,-2.8
COc1ccccc1CNC(=O)CN(C)S(=O)(=O)c1cccc2cccnc12,-3.1,/,5.6,41.6,-4.5,6.7
Nn1c(-c2ccco2)n[nH]c1=S,0.5,-6.3,1.9,85.5*,3.1,-0.3
CN1CCc2c(sc3c2C(=O)NC(/C=C\c2ccccc2)N3)C1 (stereo not drawn),22.3,/,7.1,37.1,42.5,/
Nc1cc2sc(-c3ccc(C(=O)O)cc3)nc2cc1Cl,-1.3,30.8,76.9*,-2.4,44.4,-4.5
CSc1nc(C=Nc2ccccc2Cl)c(O)n1Cc1cccc(Cl)c1,1.6,/,2.0,88.2*,6.2,10.7
Cc1ccc(C(=O)Nc2cc3ccccc3oc2=O)cc1,-1.1,31.0,49.7*,31.7,-9.3,-13.6
CCN1C[C@@H]2[C@@H]3C(=O)N(C)C(=O)[C@@H]3[C@](CC)(C1=O)N2C(=O)c1ccc(Cl)cc1,/,/,/,/,/,-27.5
COc1ccccc1COC(=O)c1ccc(S(=O)(=O)N2CCOCC2)cc1,/,/,/,/,/,-4.1
CCOc1cc(CNc2ccc(N(C)C)cc2)cc(Br)c1OCC(=O)NC(C)(C)C,-5.0,14.8,-12.1,13.6,18.8,-0.4
COc1ccc(Nc2cc(C)c3ccc(O)cc3n2)cc1,-2.2,/,-4.7,27.4,-3.3,7.2
Cc1cc(-c2nnc(CCC(=O)NC(C)c3ccccc3Cl)o2)no1 (stereo not drawn),1.4,-6.9,7.8,9.4,5.2,-2.7
Cc1ccc(O)c(C(=O)/C=C/c2ccc3c(c2)OCCO3)c1,-0.6,59.7*,-0.1,-4.6,-8.4,-5.8
O=C(O)c1ccc(CN2C(=O)CSC2=S)cc1,2.7,-29.4,-10.1,71.1*,2.5,0.5
CC(C)CN(C(=O)CN1C(=O)NC2(CCc3ccccc32)C1=O)C1CCS(=O)(=O)C1 (stereo not drawn),/,/,/,/,/,-9.4
Cc1nc(-c2cccc(NS(=O)(=O)c3cccc4ccccc34)c2)cs1,3.4,61.9*,9.8,12.5,0.2,-1.4
CC(=O)c1ccc(NS(=O)(=O)c2ccc(C)cc2)cc1,-4.5,19.4,-3.7,-4.4,3.0,-7.7
Nn1c(Cc2cccc3ccccc23)n[nH]c1=S,-4.4,4.2,-4.7,39.8,/,-5.6
O=C(NNC(=O)C1CC(=O)N(Cc2ccccc2)C1)c1ccc(F)cc1 (stereo not drawn),2.4,/,8.4,/,-2.0,-5.4
COc1cccc2c1Oc1cc([N+](=O)[O-])cc(N(C)C(C)=O)c1C=C2,-0.1,/,7.6,42.0,2.8,5.9
Cc1nc(NC(=O)CC(C)C)sc1-c1csc(Nc2ccc(Cl)cc2)n1,4.0,80.7*,2.8,20.1,14.4,-3.0
NC(=S)Nc1cc2ccccc2c2ccccc12,-6.1,21.3,3.2,-139.1,-2.8,-0.1
CCOC(=O)Nc1ccc(OCc2nnc3c4ccccc4c(C)nn23)cc1,1.9,-2.3,-1.4,-4.5,93.6*,-3.0
CCn1c(N2CCN(CC(=O)c3c[nH]c4ccccc34)CC2)nc2c1c(=O)[nH]c(=O)n2C,3.8,-45.4,-7.8,73.5*,5.7,-9.2
SMILES,TPT1 inhibitor,WT yeast gro inh,Platelet DG rel,PHOSPHO1 block,SKKanGAS inh,Rtt109 Vps75
Fc1ccc(NC(=S)N2CCCc3ccccc32)cc1,1.9,50.1,7.8,95.3*,-2.2,4.5
CC(Sc1nc2ccccc2o1)C(=O)O (stereo not drawn),2.2,-0.7,5.2,76.1*,-4.0,1.0
COc1ccc(C2CC(c3ccccc3O)=NN2c2ccccc2)cc1 (stereo not drawn),-2.7,/,16.1,/,13.8,15.2
CCOC(=O)c1c(C)[nH]c(C(=O)OCC(=O)Nc2cc(Cl)ccc2OC)c1C,-1.8,85.4*,-1.3,6.0,4.2,-4.9
CCOc1cc2[nH]c(=S)n(Cc3ccc(C(=O)NCCCOC)cc3)c(=O)c2cc1OCC,-2.3,/,5.3,25.7,2.2,2.9
O=S(=O)(c1ccccc1)c1nc(-c2ccco2)oc1NCCN1CCOCC1,2.6,5.8,10.1,20.1,3.2,-13.5
COC(CNC(=O)c1ccc(Cn2c(=S)[nH]c3cc4c(cc3c2=O)OCO4)cc1)OC,-1.6,-7.3,-2.0,79.0*,1.1,0.4
O=C(O)CN1C(=O)/C(=C\c2cc(Br)ccc2OCc2ccccc2Cl)SC1=S,2.5,/,2.3,/,94.6*,25.0
Cc1ccc(-c2cc(-c3cccc(F)c3)n[nH]2)c(O)c1,0.1,56.1,8.2,33.7,51.6*,1.5
CCOC(=O)c1c(S(=O)(=O)Nc2ccccn2)c(C)n(C)c1C,-1.4,/,-3.0,64.9*,-6.3,-2.7
Cc1cc(C)nc(SCC(=O)NC2=NN=C(c3ccc(Br)cc3)CS2)n1,-1.9,7.1,7.6,36.6,99.0*,-3.0
COc1cccc(OC)c1C(=O)NC(C)C12CC3CC(CC(C3)C1)C2 (stereo not drawn),-5.4,61.5*,1.3,17.1,4.7,6.1
Cc1ccc(-c2csc3nnc(SCC(=O)N4CCN(Cc5ccccc5)CC4)n23)cc1,-0.5,-7.3,3.7,73.8*,2.8,1.8
COc1ccc(-c2cnc(SCC(=O)Nc3ccc4c(c3)OCO4)n2Cc2ccco2)cc1,/,11.3,-3.9,102.0*,38.3,-2.3
O=C(CN1C(=O)CCOc2ccccc21)Nc1ccc(Cl)c(S(=O)(=O)N2CCOCC2)c1,/,/,/,/,/,10.2
COC(=O)C1(C(F)(F)F)N=C2Sc3ccccc3N2C(N2CCOCC2)=N1 (stereo not drawn),2.2,9.4,104.9*,-14.1,-2.1,-4.3
CCOc1nc(SCCOc2ccc(C)cc2)nc(N(C)C)n1,-0.5,51.0,/,-26.0,/,-1.7
O=C(C1=C(O)C(=O)N(CCCN2CCOCC2)C1c1ccccn1)c1cc2ccccc2o1 (stereo not drawn),-1.2,-8.4,-4.0,78.9*,2.5,/
CN(CC(=O)O/N=C(\N)c1cccc([N+](=O)[O-])c1)S(=O)(=O)c1ccccc1,-1.6,58.1*,10.6,-15.3,5.1,3.9
Cc1ccc(C(=O)NCC(=O)NC2CCCCCC2)cc1,0.3,/,-7.8,40.4,1.8,61.5*
NC(=O)CC(NC(=O)c1cccc(Br)c1)c1ccc(NC2CCCCCCC2)c([N+](=O)[O-])c1 (stereo not drawn),0.6,/,8.3,-1.7,40.0,0.5
O=C(NCc1ccc(Cl)cc1)c1cnccn1,-6.4,34.8,1.4,44.7,21.9,5.5
Nc1nc(SCc2ccccc2Cl)c2ncn(C3OC(CO)C(O)C3O)c2n1 (stereo not drawn),/,/,/,/,/,14.0
CCOC(=O)c1c(S(=O)(=O)NCC(=O)NCc2ccccc2Cl)c(C)n(C)c1C,1.2,/,-4.4,61.6*,4.3,0.2
COc1ccc2[nH]c(=O)c(CN(C3CCCCC3)C(c3nnnn3Cc3ccco3)C(C)C)cc2c1 (stereo not drawn),57.5*,2.7,22.4,37.0,19.2,5.6
Cc1ccc(S(=O)(=O)NCC(=O)OCC(=O)N2C(C)CCCC2C)cc1 (stereo not drawn),/,/,/,/,/,14.1
COc1cc(C(=O)NCCCOC(C)C)ccc1OC1CCN(C(C)=O)CC1,/,/,-5.7,/,2.6,6.5
CSc1cccc(N2CC(C(=O)N(CC(C)C)c3c(N)n(Cc4ccccc4)c(=O)[nH]c3=O)CC2=O)c1 (stereo not drawn),0.4,/,-7.7,/,-0.3,-51.6
